Source: PubChem BioAssay
An excerpt weighted towards active compounds, which were near 8.1% of everything screened.
Shh pathway inh: blocks Sonic Hedgehog signaling; Shh-LIGHT2 Gli-luciferase reporter, 30 h; inhibition, % (test concentration not listed); hit rate 2.1% among 22,000; AID 2313;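 active = mean inhibition across valid replicates above about 65%, limit read from the data; inconclusive = mean under the limit, yet half or more replicates past it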;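 also: pathway switched on by Shh-conditioned medium diluted 1 in 25 in low serum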
MITF inhib: blocks MITF activity; TRPM1 promoter luciferase, luminescence, 24 h; inhibition, % (test concentration not listed); hit rate 0.28% among 37,000; AID 2240; in the data active = inhibition above about 85%; inconclusive = no clear call, values can overlap the other calls; inactive = below about 68%;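 also: human melanocyte line stably carrying TRPM1 promoter luciferase reporter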
NOMO-1 viab: STK33 inhibitor candidate reducing NOMO-1 cell viability; NOMO-1 AML viability, CellTiter-Glo luminescence, 72 h; inhibition, % (test concentration not listed); hit rate 7.5% among 37,000; AID 2330; in the data active = inhibition above about 80%; inconclusive = no clear call, values can overlap the other calls
Numbers stand for hits.

Screening CCCCc1ccc(NC(=O)N=S2CCN(C(=O)c3ccc(Cl)cc3)CC2)cc1 returned Shh pathway inh inactive, MITF inhib inactive and NOMO-1 viab inactive.
For Cn1c(SCC(=O)Nc2ccc(Oc3ccccc3)cc2)nnc1-c1cccs1 the results were MITF inhib inactive and NOMO-1 viab inactive.
CCn1c2ccccc2c2cc(NC(=O)CN(C)S(=O)(=O)c3ccccc3)ccc21 was read as MITF inhib inactive and NOMO-1 viab inactive.
For O=C(CSc1nnc(-c2ccc(Br)cc2)o1)Nc1ccc(Cl)c(Cl)c1 the results were MITF inhib inactive and NOMO-1 viab inactive.
`C=C(CO)C(=O)O[C@H]1C[C@@]23O[C@@H]2CC/C(=C/[C@H]2OC(=O)C(=C)[C@H]12)CO[C@@H]3O` gave Shh pathway inh inactive, MITF inhib inactive and NOMO-1 viab 103.
For C[C@H]1CN([C@@H](C)CO)C(=O)Cc2cc(NC(=O)Cc3cn(C)c4ccccc34)ccc2O[C@H]1CN(C)C(=O)Nc1ccccc1 the results were Shh pathway inh inactive, MITF inhib inactive and NOMO-1 viab inactive.
Screening C[C@H](CO)N1C[C@H](C)[C@H](CN(C)Cc2ccc(C(=O)Nc3ccccc3N)cc2)Oc2ccc(NS(C)(=O)=O)cc2CC1=O returned MITF inhib inactive and NOMO-1 viab 128.8.
For COc1ccc(S(=O)(=O)N(C)C[C@@H]2Oc3c(NC(=O)CCCCCC(=O)Nc4ccccc4N)cccc3C(=O)N([C@@H](C)CO)C[C@@H]2C)cc1 the results were MITF inhib inactive and NOMO-1 viab inactive.
Screening C[C@@H]1CN([C@H](C)CO)C(=O)Cc2cc(NS(=O)(=O)c3cn(C)cn3)ccc2O[C@@H]1CN(C)Cc1ccncc1 returned Shh pathway inh inactive, MITF inhib inactive and NOMO-1 viab inactive.
For C[C@H](CO)N1C[C@H](C)[C@H](CN(C)Cc2ccc(Oc3ccccc3)cc2)Oc2ccc(NC(=O)NC3CCCCC3)cc2C1=O the results were MITF inhib inactive and NOMO-1 viab inactive.
C[C@H](CO)N1C[C@H](C)[C@H](CN(C)Cc2ccc(Cl)c(Cl)c2)Oc2ccc(NS(=O)(=O)c3ccc(F)cc3)cc2CC1=O was read as Shh pathway inh inactive, MITF inhib inactive and NOMO-1 viab 107.
`C[C@@H]1CN([C@@H](C)CO)C(=O)c2cccc(NC(=O)c3nc4ccccc4s3)c2O[C@@H]1CN(C)S(=O)(=O)c1ccccc1` gave Shh pathway inh inactive, MITF inhib inactive and NOMO-1 viab 102.
Screening COc1ccc(CC(=O)NC2CCCCC2)cc1OC returned Shh pathway inh inactive, MITF inhib inactive and NOMO-1 viab inactive.
Screening Cc1ccnc(NC(c2cccc(F)c2)c2ccc3ccc(C)nc3c2O)c1 (centres undefined) returned MITF inhib inactive and NOMO-1 viab 115.8.
`COC(=O)CC(O)(CCCC(C)(C)O)C(=O)O[C@@H]1C(OC)=C[C@]23CCCN2CCc2cc4c(cc2[C@@H]13)OCO4` (some centres undefined) gave Shh pathway inh 103.7, MITF inhib 93.4 and NOMO-1 viab 98.8.
For O=S(=O)(C1=CC23CCCC2(C=C(S(=O)(=O)c2ccc(Cl)cc2)C3)C1)c1ccc(Cl)cc1 (centres undefined) the results were MITF inhib inactive and NOMO-1 viab inactive.
For COc1ccc2c(c1)OC/C(=C\c1ccc(OC)c(O)c1)C2=O the results were Shh pathway inh inconclusive, MITF inhib inactive and NOMO-1 viab 107.
O=C(/C=C/c1ccc(O)cc1)CC(=O)/C=C/c1ccc(O)cc1 was read as Shh pathway inh inactive, MITF inhib inactive and NOMO-1 viab 108.
For COc1ccc(S(=O)(=O)N(C)C[C@H]2Oc3c(NC(=O)CCCCCC(=O)Nc4ccccc4N)cccc3C(=O)N([C@@H](C)CO)C[C@H]2C)cc1 the results were MITF inhib inactive and NOMO-1 viab inactive.
CC(=O)c1c(C)nn(CC(O)COc2ccc3c(c2)CCC3)c1C (centres undefined) was read as MITF inhib inactive and NOMO-1 viab inactive.
`C[C@@H]1CN([C@H](C)CO)C(=O)Cc2cc(NS(C)(=O)=O)ccc2O[C@H]1CN(C)Cc1ccc(C(=O)Nc2ccccc2N)cc1` gave MITF inhib inactive and NOMO-1 viab inactive.
Screening C[C@H]1CN([C@@H](C)CO)C(=O)c2cccc(NC(=O)Nc3ccc(C(F)(F)F)cc3)c2O[C@@H]1CN(C)Cc1ccc(-c2ccccc2)cc1 returned Shh pathway inh inactive, MITF inhib inactive and NOMO-1 viab 85.1.
For O=C(CCSc1nc2ccccc2o1)N1CCOCC1 the results were MITF inhib inactive and NOMO-1 viab inactive.
For C[C@H](CO)N1C[C@H](C)[C@@H](CN(C)S(=O)(=O)c2ccc(F)cc2)Oc2c(NC(=O)Nc3ccc4c(c3)OCO4)cccc2C1=O the results were Shh pathway inh inactive, MITF inhib inactive and NOMO-1 viab inactive.
